Most compounds without a hit are left out; they make up all but 4.7% or so of the library.
ALR H2O2 inh = blocks human ALR sulfhydryl oxidase activity; AID 485317; 290,000 tested, 3.8% active; P55789; purified ALR, DTT oxidation, H2O2 HRP-luminol luminescence; inhibition, % (no concentration beside the values);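 active = mean replicate inhibition above about 79%, with every replicate also reaching it, limit read from the data; inconclusive = only one of the two criteria met; inactive = mean below limit and not every replicate reaching it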
Target sequence (P55789 whole entry, looked up): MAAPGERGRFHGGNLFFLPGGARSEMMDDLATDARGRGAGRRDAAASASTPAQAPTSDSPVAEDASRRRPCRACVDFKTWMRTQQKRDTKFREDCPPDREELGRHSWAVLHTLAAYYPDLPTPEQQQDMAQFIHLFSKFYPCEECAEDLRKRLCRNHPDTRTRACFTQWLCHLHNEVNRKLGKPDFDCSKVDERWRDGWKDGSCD
MLLE-PAM2 inh = blocks PAM2 peptide binding to the PABP1 MLLE domain; P11940; GST-MLLE / FITC-PAM2 fluorescence polarization; inhibition, % at 20 µM; 360,000 tested, 0.36% active; AID 588489; in the data active = inhibition above about 35%, passing the limit was not always enough
eIF4H inh = inhibitors of RNA binding by human eIF4H; Q15056; eIF4H fluorescence polarization binding assay; inhibition, % at 35 µM; 290,000 tested, 0.94% active;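 note: calls also rest on retests at 20 µM and on dose response follow-up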
Efflux pump inh = blocks antifungal efflux pumps in multiplex yeast assay; S. cerevisiae Candida pump triplex, Nile Red efflux; inhibition, % at 10 µM; 330,000 tested, 0.44% active; AID 485275;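 active = plate passing quality check with inhibition over a set limit, or well fluorescence over plate mean plus 4 SD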;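 note: Nile Red retained in pooled yeast measured as flow cytometry median fluorescence; higher means more Nile Red kept so more efflux inhibition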
UBC9 SUMO inh = inhibitors of human SUMOylation (UBC9); HTRF SUMOylation assay, SAE1/SAE2 + UBC9, in vitro; inhibition, % at 35 µM; 290,000 tested, 0.36% active; AID 2006; in the data active = inhibition above about 50%, passing the limit was not always enough; inconclusive = no clear call, values can overlap the other calls
Target sequence (P63279 whole entry, looked up): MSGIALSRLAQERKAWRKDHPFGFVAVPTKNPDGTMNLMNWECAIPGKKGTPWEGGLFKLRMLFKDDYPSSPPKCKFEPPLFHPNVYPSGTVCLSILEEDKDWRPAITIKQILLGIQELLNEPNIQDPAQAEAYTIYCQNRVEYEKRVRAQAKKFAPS
PABP FP inh = PABP-poly(A) binding inhibition; P11940; PABP-poly(A) RNA binding, fluorescence polarization; inhibition, % at 35 µM; 290,000 tested, 1% active; AID 2014;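 note: calls also rest on retests at 20 µM and on dose response follow-up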
Large screens that a line does not name were inactive. Unless noted, the rule behind the calls is not given here.

O=C(O)c1ccc2c(c1)S(=O)(=O)c1cc(N3CCN(c4ncccn4)CC3)ccc1C2=O	none (no result: ALR H2O2 inh, eIF4H inh, Efflux pump inh, UBC9 SUMO inh, PABP FP inh)
CCOC(=O)N1CCN(S(=O)(=O)N2CCCC(C(=O)NCc3ccc(C)cc3)C2)CC1 (stereo not given)	none (no result: ALR H2O2 inh, eIF4H inh, Efflux pump inh, UBC9 SUMO inh, PABP FP inh)
O=C(Nc1ccccc1)Nc1ccc(O)c2ccccc12	ALR H2O2 inh 87 (no result: MLLE-PAM2 inh, eIF4H inh, UBC9 SUMO inh, PABP FP inh)
O=C(N/N=C1\C(=O)c2cccc3cccc1c23)c1ccc(O)cc1	none
CCCCN(C(=O)c1cc(S(=O)(=O)N2CCCCC2)ccc1Cl)c1c(N)n(CC(C)C)c(=O)[nH]c1=O	none (no result: ALR H2O2 inh, eIF4H inh, Efflux pump inh, UBC9 SUMO inh, PABP FP inh)
O=C(COc1ccc(Cl)cc1)Nc1ncc([N+](=O)[O-])s1	none (no result: ALR H2O2 inh, Efflux pump inh)
Nc1nc(N2CCN(c3cccc(Cl)c3)CC2)n[nH]1	ALR H2O2 inh 99
Cc1ccn2cc(-c3cccc(NC(=O)CCC(=O)O)c3)nc2c1	ALR H2O2 inh 98
O=C([C@@H]1CCCN1C1=NS(=O)(=O)c2ccccc21)N1CCN(c2ccccc2)CC1	none (no result: ALR H2O2 inh, eIF4H inh, Efflux pump inh, UBC9 SUMO inh, PABP FP inh)
CC1(C(=O)NNC(=O)c2ccc(=O)oc2)CC1Br (stereo not given)	PABP FP inh 83
CCN(CC)S(=O)(=O)c1ccc(NC(=O)C2CC(=O)N(c3ccc4c(c3)OCCO4)C2)cc1 (stereo not given)	none (no result: ALR H2O2 inh, eIF4H inh, Efflux pump inh, UBC9 SUMO inh, PABP FP inh)
COC(=O)C1=C(NC(=O)c2cccc(OC)c2)CCS1	ALR H2O2 inh 97
COc1ccc(OCc2cc(C(=O)O)c(C)o2)cc1	eIF4H inh inconclusive, PABP FP inh 48 (no result: MLLE-PAM2 inh)
C#CCOCCOCCOCCNc1nc(N2CCN(C(=O)CCCCCCCCCCNC(=O)[C@H]([C@@H](C)CC)n3cc(CCCCN=C(N)N)nn3)CC2)nc(N2CCN(C(=O)CCCCCCCCCCNC(=O)[C@H](CCCCN)n3cc(C[C@@H](C)CC)nn3)CC2)n1	Efflux pump inh 85 (no result: MLLE-PAM2 inh, eIF4H inh, UBC9 SUMO inh, PABP FP inh)
Cc1cc(Br)ccc1NC(=O)CN(C)C(=O)C1=COCCO1	none (no result: eIF4H inh, UBC9 SUMO inh, PABP FP inh)
Cc1cc(C)cc(-n2c(C)cc(/C=N\NC(=O)COc3cccc4cccnc34)c2C)c1	none (no result: ALR H2O2 inh)
O=C1c2ccccc2NC2(CCCCC2)N1c1ccc(O)cc1	ALR H2O2 inh 99
C[C@H](O)[C@@H]1CN2CCc3c([nH]c4ccccc34)[C@@H]2C[C@@H]1N(C)C(=O)NC1CCCCC1	none (no result: ALR H2O2 inh, eIF4H inh, Efflux pump inh, UBC9 SUMO inh, PABP FP inh)
CCN(CC)c1ccc(-n2c(O)c(C=C3N=c4ccccc4=N3)sc2=S)cc1	none
Cc1ccc(SC2CC(=O)N(c3ccc4c(c3)OCCO4)C2=O)cc1 (stereo not given)	ALR H2O2 inh 97.8, MLLE-PAM2 inh 42.5
O=S1(=O)C=C[C@@H](COCc2ccccc2)N1Cc1ccc(Br)cc1	none (no result: ALR H2O2 inh, eIF4H inh, Efflux pump inh, UBC9 SUMO inh, PABP FP inh)
Cc1ccc(S(=O)(=O)n2cnc3ccccc32)cc1	none
N#CC1=C(S)N(c2ccccc2)C(c2ccc(-c3cc(Cl)ccc3Cl)o2)NC1=O (stereo not given)	Efflux pump inh 0.5
O=C(NCc1ccccc1)c1ccc2nc(-c3ccco3)c(-c3ccco3)nc2c1	eIF4H inh 108, PABP FP inh 83
Brc1ccc(-c2csc3ncnc(-n4nnc5ccccc54)c23)cc1	none
Cc1nc(C)c(-c2csc(Nc3ccc(O)c(C(=O)O)c3)n2)s1	ALR H2O2 inh 88.6
O=C(O)c1cccc(S(=O)(=O)Nc2ccc(O)c(Sc3nc4ccccc4s3)c2)c1	ALR H2O2 inh 99.2
CCOC(=O)C1=CN(Cc2cccc(F)c2)S(=O)(=O)N(CC)C1c1ccc(C(F)(F)F)cc1 (stereo not given)	none (no result: ALR H2O2 inh, eIF4H inh, UBC9 SUMO inh, PABP FP inh)
CC1(C(=O)NS(=O)(=O)c2ccccc2)CCN1C(=O)CC1CCCCC1 (stereo not given)	none (no result: ALR H2O2 inh, eIF4H inh, Efflux pump inh, UBC9 SUMO inh, PABP FP inh)
COC(=O)c1cccc(CSc2nc(-c3ccccc3)c(C#N)c(=O)[nH]2)c1	none (no result: ALR H2O2 inh)
Cn1c(/C=C/c2ccc([N+](=O)[O-])o2)nc2ccccc2c1=O	eIF4H inh inconclusive, PABP FP inh 68
COc1cc(NC(=O)CSc2nnnn2C2CCCC2)cc(OC)c1	none (no result: ALR H2O2 inh)
O=C(NCc1ccccc1)C1Nc2ccc(OC(F)(F)F)cc2C2C=CCC12 (stereo not given)	none (no result: eIF4H inh, UBC9 SUMO inh, PABP FP inh)
Cc1ccc(N2C(=O)CSC2c2cccnc2)c(Cl)c1 (stereo not given)	none (no result: ALR H2O2 inh)
COc1cc(/C=C/C(=O)OCC(=O)Nc2cc(C(F)(F)F)ccc2N2CCOCC2)ccc1O	none
Cc1ccc(S(=O)(=O)N2CCN=C2SCc2cccnc2)cc1	ALR H2O2 inh 98
CC[C@]1(C(=O)OC)[C@H]2C(=O)N(Cc3ccccc3)C(=O)[C@H]2[C@H]2CN=C(SC)N21	none (no result: ALR H2O2 inh, eIF4H inh, UBC9 SUMO inh, PABP FP inh)
O=C1c2cccc3cccc(c23)C(=O)N1CCCc1n[nH]c(=S)n1-c1ccccc1	ALR H2O2 inh 91.9
O=C1NN(CCO)C(=S)Nc2ccccc21	MLLE-PAM2 inh 36 (no result: ALR H2O2 inh, eIF4H inh, Efflux pump inh, UBC9 SUMO inh, PABP FP inh)

Screens from PubChem BioAssay.
